According to PubChem BioAssay (Tox21):
A number with no mark means an inactive call. Calls of active or inactive are those of the source. Calls come from the whole dose curve; as a rule, active = well fitted curve in the direction sought with a large enough effect in the repeat runs; inconclusive = weak or mixed curves; inactive = flat fitted curve, though single readings scatter.

test: qHTS assay to test for compound auto fluorescence at 590 nm (red) in HEK293 cells (AID 720679); details: red autofluorescence 540/590 nm; series mostly up to 91.3 µM; fluorescence, % of fluorescent control: at the top concentration
Source text: National Center for Advancing Translational Sciences [NCATS]
NIH Chemical Genomics Center [NCGC]
U.S. Environmental Protection Agency [EPA]
National Institutes of Environmental Health Sciences [NIEHS]
National Toxicology Program [NTP]
U.S. Food and Drug Administration [FDA]
Compound auto fluorescence often interferes with screening of the compound library against various biological targets and signaling pathways. Some of these compounds may have fluorophoric properties. Such properties may interfere with the assay outputs resulting in false positives and/or negatives. To decrease such complications and ensure the compound activities are relevant in terms of biological response, the Tox21 10K compound library was screened for auto fluorescence.
From the fluorophores used as reporter signals in our screening assays, the auto fluorescence equivalencies of compounds against three fluorophores have been evaluated: Triamterene, Fluorescein and Rose Bengal sodium for blue, green and red fluorescence, respectively. The fluorescence intensities were measured using Excitation/Emission wavelengths at 405/460nm, 485/535nm and 540/590nm for blue, green and red labels, respectively. This assay includes the red fluorescence data.
Tox21 Assay Protocol Summary:
2,000 HEK293 cells in 5 uL of culture medium containing 10% dialyzed FBS per well were dispensed into black wall/clear bottom 1536-well plates using a Multidrop Combi Dispenser (Thermo Scientific). The assay plates were incubated for 4-5 hr at 37C to allow cell attachment to the well bottom, followed by the transfer of 23 nL compound or DMSO vehicle by a pintool work station (Kalypsys, San Diego, CA). After the assay plates were incubated overnight at 37C and 5% CO2, fluorescence intensities in the assay plates were measured by an Envision (PerkinElmer, Shelton, CT) plate reader using three labels for measuring blue, green and red fluorescence at […] 460, 535 and 590nm respectively.
% is set by controls: 0 for no effect and ±100 for the full control effect.

Row | Compound | outcome | fluorescence, % of fluorescent control
1 | Cc1cc(C(C)(C)C)c(O)c(C(C)(C)C)c1 | inactive | 
2 | CCCNC(C)C(=O)Nc1ccccc1C (stereo not given) |  | -0.263% [at 46 µM]
3 | CC(C)C(=O)c1c(C(C)C)nn2ccccc12 |  | 0.115% [at 46 µM]
4 | OCCOCCN1CCN(C(c2ccccc2)c2ccc(Cl)cc2)CC1 (stereo not given) | inactive | 
5 | Cc1cc(Cc2cc(C)cc(C(C)(C)C)c2O)c(O)c(C(C)(C)C)c1 | inactive | 
6 | CCN(CC)C(=S)SSC(=S)N(CC)CC | inactive | 
7 | O=C(O)c1cc(Cl)cc(Cl)c1 |  | -0.29%
8 | CC(=O)O[C@]1(C(C)=O)CC[C@H]2[C@@H]3C[C@H](C)C4=CC(=O)CC[C@]4(C)[C@H]3CC[C@@]21C | inactive | 
9 | COc1ccc(CCN(C)CCCC(C#N)(c2ccc(OC)c(OC)c2)C(C)C)cc1OC (stereo not given) | inactive | 
10 | O=C(Nc1ccccc1SSc1ccccc1NC(=O)c1ccccc1)c1ccccc1 | inactive | 
11 | CCC(C)(Oc1ccc(C2(c3ccc(OC(C)(CC)C(=O)O)cc3)CCCCC2)cc1)C(=O)O (stereo not given) |  | -0.634% [at 46 µM]
12 | Cc1cc(C2(c3cc(C)c(O)cc3C)OS(=O)(=O)c3ccccc32)c(C)cc1O | inactive | 
13 | COc1cc(C(=S)N2CCOCC2)ccc1O |  | -0.0569% [at 46 µM]
14 | C1COC(NC(C2CC2)C2CC2)=N1 |  | 0.0249% [at 46 µM]
15 | CCOC(=O)C(C)C(C)=O (stereo not given) |  | -0.256%
16 | CC(=O)CC(=O)Nc1ccc2[nH]c(=O)[nH]c2c1 |  | -0.0345%
17 | CC[C@@H](N)CO |  | 0.0796% [at 95.7 µM]
18 | CC1COc2c(N3CCN(C)CC3)c(F)cc3c(=O)c(C(=O)O)cn1c23 (stereo not given) |  | -0.139% [at 46 µM]
19 | CC(C)(C)c1ccc(O)c(C(C)(C)C)c1 | inactive | 
20 | CCC(C)(C)C(=O)O[C@H]1C[C@@H](C)C=C2C=C[C@H](C)[C@H](CC[C@@H]3C[C@@H](O)CC(=O)O3)[C@H]21 | inactive | 

Row | Compound | outcome | fluorescence, % of fluorescent control
21 | CC(COc1ccccc1)N(CCCl)Cc1ccccc1 (stereo not given) | inactive | 
22 | CCCCC/C=C/CC1CC(=O)OC1=O (stereo not given) |  | -0.0376%
23 | CCCCCC(=O)O[C@]1(C(C)=O)CC[C@H]2[C@@H]3CCC4=CC(=O)CC[C@]4(C)[C@H]3CC[C@@]21C | inactive | 
24 | O=C(O)c1cn(-c2ccc(F)cc2)c2cc(N3CCNCC3)c(F)cc2c1=O |  | -0.198% [at 46 µM]
25 | CCN(CC)C(=O)Nc1ccc(OCC(O)CNC(C)(C)C)c(C(C)=O)c1 (stereo not given) |  | 0.687% [at 46 µM]
26 | O=C1CC2(CCCC2)CC(=O)N1CCCCN1CCN(c2ncccn2)CC1 | inactive | 
27 | CN1C(=O)c2ccc([N+](=O)[O-])cc2C1=O |  | -0.0602%
28 | Cc1cccc2n[nH]nc12 | inactive | 
29 | Nc1cc(Cl)c(-c2cc(Cl)c(N)cc2Cl)cc1Cl | inactive | 
30 | Cc1scc2c1N(C(=O)CN1CCN(C)CC1)c1ccccc1NC2=O |  | 0.0478% [at 46 µM]
31 | [Cl][In]([Cl])[Cl] | inactive | 
32 | C=CS(=O)(=O)O | inactive | 
33 | CC(N)=O |  | 0.237% [at 203 µM]
34 | O=C(O)CP(=O)(O)O |  | 0.125% [at 46 µM]
35 | Oc1ccc(Cl)cc1Cc1cc(Cl)ccc1O | inactive | 
36 | CCCC(=O)c1ccccc1 |  | -0.291%
37 | Oc1c(Cl)cc(Cl)cc1Sc1cc(Cl)cc(Cl)c1O | inactive | 
38 | CCC(=O)/C=C/C1C(C)=CCCC1(C)C (stereo not given) | inactive | 
39 | CC(C)(C)c1cc(C(C)(C)C)c(O)c(C(C)(C)C)c1 | inactive | 
40 | Cc1cc(OCCOCC[N+](C)(C)Cc2ccccc2)ccc1C(C)(C)CC(C)(C)C | inactive | 
